# Laboratory results from the supplement of paper PMC10720658.
# ± gives the standard deviation of the averaged measurements.
# Test system: AEK1 (Tb927.3.2440)
# Assay: percent reduction in TR-FRET probe signal relative to DMSO control; higher = stronger displacement of ATP-site probe (binding)
# Conditions: 1 µM; incubation time 1 h
row,SMILES,percent reduction in TR-FRET probe signal
1,N#CCNC(=O)c1ccc(-c2ccnc(Nc3ccc(N4CCOCC4)cc3)n2)cc1,16.3 ± 16%
2,CCOC(=O)c1cnc2ccc(-c3cncc(NS(=O)(=O)c4ccccc4)c3)cn12,-3.6 ± 8.8%
3,O=C(NOCC(O)CO)c1cc(Br)c(F)c(F)c1Nc1ccc(I)cc1F (configuration not stated),-4.38 ± 12%
4,CCn1c2ccccc2c2cc(Nc3ccnc(NCCCN4CCOCC4)n3)ccc21,-8.54 ± 5.5%
5,CCNC(=O)Nc1ccc(-c2nc3c(c(N4CCOC[C@@H]4C)n2)CCN(C2COC2)C3)cc1,13.6 ± 12%
6,Cn1cnc(-c2cc3nccc(Oc4ccc(NC(=S)NC(=O)Cc5ccccc5)cc4F)c3s2)c1,10.3 ± 8.6%
7,NC(=O)c1ccc(-c2nc(-c3ccc4c(c3)OCCO4)c(-c3ccccn3)[nH]2)cc1,-1.5 ± 7.3%
8,Nc1nccc(Oc2ccc(NC(=O)c3c[nH]cc(-c4ccc(F)cc4)c3=O)cc2F)c1Cl,24.6 ± 15%
9,C[C@@H]1CN(CC(=O)Nc2ccc3c(c2)Cc2cccc(-c4cc(=O)cc(N5CCOCC5)o4)c2S3)C[C@H](C)O1,-2.9 ± 6.6%
10,Cc1nc(Nc2cnn(C3CCNCC3)c2)nc2c1N(C)C(=O)c1cc3ccccc3cc1N2C,-10.5 ± 7.1%
11,CCN(C)S(=O)(=O)Nc1ccc(F)c(C(=O)c2c[nH]c3ncc(-c4cnc(C5CC5)nc4)cc23)c1F,-1.7 ± 4%
12,CCc1cc(Nc2nccc(-c3c(-c4ccc(OC)c(C(=O)Nc5c(F)cccc5F)c4)nc4ccccn34)n2)c(OC)cc1N1CCC(N2CCN(S(C)(=O)=O)CC2)CC1,-12.2 ± 12%
13,O=C(Nc1ccc(OC(F)(F)F)cc1)c1sccc1NCc1ccnc2ccccc12,-8.08 ± 5.7%
14,COc1ccc(S(=O)(=O)N(CCO)c2ccccc2CN(C)C/C=C/c2ccc(Cl)cc2)cc1.O=P(O)(O)O [KN-93 Phosphate],-9.18 ± 9.6%
15,CC(C)n1nc(-c2ccc3oc(N)nc3c2)c2c(N)ncnc21,-2.53 ± 6.7%
16,N#C/C(=C\c1ccc(O)c(O)c1)C(=O)NCc1ccccc1 [AG-490 (Tyrphostin B42)],-5.12 ± 12%
17,CCc1cncnc1N1CCN(Cc2nc3cc(C(F)(F)F)ccc3[nH]2)CC1,-7.37 ± 13%
18,Cc1ccccc1-n1c(Cn2nc(-c3cccc(O)c3)c3c(N)ncnc32)nc2cccc(C)c2c1=O,1.94 ± 11%
19,CN(c1ccccc1CNc1nc(Nc2ccc3c(c2)CC(=O)N3)ncc1C(F)(F)F)S(C)(=O)=O,55.1 ± 4.3%

row,SMILES,percent reduction in TR-FRET probe signal
1,c1cncc(CN2CCC(n3ncc4c(N5CCOCC5)nc(-c5ccc6[nH]ccc6c5)nc43)CC2)c1,6.62 ± 13%
2,CN(C)S(=O)(=O)c1ccc2c(c1)/C(=C/c1cc3c([nH]1)CCCC3)C(=O)N2,43.6 ± 21%
3,CO[C@@H](C(=O)N1Cc2[nH]nc(NC(=O)c3ccc(N4CCN(C)CC4)cc3)c2C1)c1ccccc1,24.2 ± 6.1%
4,Cc1[nH]c(/C=C2\C(=O)Nc3ccc(S(=O)(=O)N(C)c4cccc(Cl)c4)cc32)c(C)c1C(=O)N1CCN(C)CC1,34.1 ± 16%
5,Cc1n[nH]c2ccc(-c3cncc(OC[C@@H](N)Cc4ccccc4)c3)cc12,14.1 ± 24%
6,Cc1cc2c(F)c(Oc3ncnn4cc(OC[C@@H](C)OC(=O)[C@H](C)N)c(C)c34)ccc2[nH]1,8.47 ± 14%
7,O=C1N=C(NCc2cccs2)S/C1=C\c1ccc2ncccc2c1,8.12 ± 4.7%
8,CC(C)(CCCCCC(O)CCCCCC(C)(C)C(=O)O)C(=O)O,0.88 ± 3.4%
9,C[C@H](Nc1ncnc2[nH]cnc12)c1cc2ccc(F)cc2nc1-c1ccccn1,-3.52 ± 7.7%
10,Cc1nc(Nc2ncc(C(=O)Nc3c(C)cccc3Cl)s2)cc(N2CCN(CCO)CC2)n1 [Dasatinib],10.6 ± 19%
11,O=[N+]([O-])c1cnc(Sc2nnc(O)n2-c2ccc3c(c2)OCCO3)s1,0.0867 ± 3.4%
12,Cc1cc(Nc2nc(N[C@@H](C)c3ccc(F)cc3)c(C#N)cc2F)n[nH]1,56.3 ± 7.3%
13,CCN(CCO)CCCOc1ccc2c(Nc3cc(CC(=O)Nc4cccc(F)c4)n[nH]3)ncnc2c1 [Barasertib (AZD1152-HQPA)],-5.79 ± 4.7%
14,CC(C)NC[C@@H](C(=O)N1CCN(c2ncnc3c2[C@H](C)C[C@H]3O)CC1)c1ccc(Cl)cc1,11.4 ± 8.1%
15,O=C(NCCO)c1cccc(-c2cc(Nc3ccc(OC(F)(F)F)cc3)ncn2)c1,13.3 ± 16%
16,C=CC(=O)Nc1cccc(Nc2nc(Nc3ccc(OCCOC)cc3)ncc2F)c1,-0.667 ± 7.7%
17,Cc1cc(C(=O)NOCCO)c(Nc2ccc(I)cc2F)n(C)c1=O,4.03 ± 2.7%
18,Cn1cnc(N)c2ncnc1-2 [3-Methyladenine (3-MA)],-2.13 ± 5.3%
